# Several values for one entry are separate records, joined by “and”; a condition that tells them apart may be missing. Identical values can stand only once. Records with an inconclusive call do not appear. A call without a number means that no potency is given here. Activity calls are given as the source filed them. Unless noted, the call rests on the fitted dose curve; in most records, active means well fitted curve in the direction sought with a large enough effect in the repeat runs; inconclusive means weak or mixed curves; inactive means no such curve, though single readings can be large; an effect the other way counts as inactive or inconclusive.
# Biological target: Estrogen receptor (Homo sapiens) (UniProt P03372)
# Sequence (P03372 whole entry, looked up): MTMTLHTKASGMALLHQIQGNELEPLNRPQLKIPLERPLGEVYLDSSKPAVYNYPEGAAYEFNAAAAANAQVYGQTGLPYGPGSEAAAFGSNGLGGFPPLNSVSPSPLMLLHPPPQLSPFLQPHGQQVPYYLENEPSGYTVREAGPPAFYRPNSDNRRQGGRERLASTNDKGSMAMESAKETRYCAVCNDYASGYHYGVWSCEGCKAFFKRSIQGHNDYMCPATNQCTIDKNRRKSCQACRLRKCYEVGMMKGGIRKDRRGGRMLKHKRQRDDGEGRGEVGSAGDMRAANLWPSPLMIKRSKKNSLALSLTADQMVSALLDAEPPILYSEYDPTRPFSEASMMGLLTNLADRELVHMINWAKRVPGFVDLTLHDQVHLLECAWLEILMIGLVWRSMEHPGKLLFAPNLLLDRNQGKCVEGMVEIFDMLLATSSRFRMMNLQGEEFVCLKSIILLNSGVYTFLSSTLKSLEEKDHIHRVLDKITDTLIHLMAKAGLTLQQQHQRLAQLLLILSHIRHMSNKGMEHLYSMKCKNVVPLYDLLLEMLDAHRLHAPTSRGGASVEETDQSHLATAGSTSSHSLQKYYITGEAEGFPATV
# Assay: qHTS assay to identify small molecule antagonists of the estrogen receptor alpha (ER-alpha) signaling pathway using the BG1 cell line in the presence of 0.1 nM 17-beta-estradiol (AID 1259244); further: nearly all actives have a fitted effect of over 50% in size; further: potency means the concentration at half of the fitted maximal effect
# Conditions: VM7Luc4E2 (BG1) ERE-luciferase, antagonist mode, 0.1 nM E2, 22 h; series mostly up to 92.4 µM
# Outline: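 Quantitative high-throughput screen in VM7Luc4E2 cells: compound plus 0.1 nM E2 (final), 22 h, 37C, 5% CO2; ONE-Glo added, 30 min room temperature, luminescence measured.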
row,SMILES,Potency
1,OC(CCl)CCl,inactive
2,COc1ccccc1/C=C/C=O,inactive
3,O=C(OCc1ccccc1)c1ccccc1O,inactive
4,c1cc(-c2ccncc2)ccn1,inactive
5,CC(C)OB(OC(C)C)OC(C)C,inactive
6,CC(CCC(=O)O)(c1ccc(O)cc1)c1ccc(O)cc1,inactive
7,CC(C)OC=O,inactive
8,COC(=O)C1=C(C)NC(C)=C(C(=O)OCCN(C)Cc2ccccc2)C1c1cccc([N+](=O)[O-])c1 (configuration not stated),68.2 µM (active)
9,CC(C)=CCCC(C)CCO (configuration not stated),inactive
10,O=C(c1ccccc1)c1ccc(O)cc1O,inactive

# System: not listed separately
# Assay: qHTS assay to identify small molecule phospholipidosis (PLD) inducers (AID 1259344; active means well fitted curve in the direction sought with a large enough effect; an effect the other way counts as inactive or inconclusive)
# Conditions: HepG2 phospholipidosis, LipidTOX Red imaging, 24 h; series mostly up to 38.3 µM
# Outline: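 Fluorescent phospholipid staining (LipidTOX Red) measured by automated microscopy in fixed HepG2 cells after 24 h treatment; nuclei counterstained with Hoechst 33342; amiodarone as reference inducer.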
row,SMILES,Potency
1,C[C@]12CCC(=O)C=C1CC[C@@H]1[C@@H]2C(=O)C[C@@]2(C)[C@H]1CC[C@]2(O)C(=O)CO,inactive
2,CN(C)CCN(Cc1cccs1)c1ccccn1,inactive
3,Nc1ccccc1N,inactive
4,Nc1ncnc2nc[nH]c12,inactive
5,CCOC(=O)C(C#N)=C(c1ccccc1)c1ccccc1,inactive
6,Cn1cnc([N+](=O)[O-])c1Sc1ncnc2nc[nH]c12,inactive

# System: not listed separately
# Assay: qHTS assay to identify small molecule HDAC inhibitors (AID 1259364); further: nearly all actives have a fitted effect of over 45% in size; further: potency means the concentration at half of the fitted maximal effect
# Conditions: HCT-116 HDAC-Glo I/II luminescence, 2 h; series mostly up to 92.4 µM
# Outline: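 Endogenous HDAC class I/II activity was measured in wild-type HCT-116 cells by HDAC-Glo luminescence after 2 h compound treatment.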
row,SMILES,Potency
1,O=Cc1ccccc1O,inactive
2,C[C@]12CCC(=O)C=C1CC[C@@H]1[C@@H]2C(=O)C[C@@]2(C)[C@H]1CC[C@]2(O)C(=O)CO,inactive
3,O=[N+]([O-])c1ccc2c(c1)Cc1ccccc1-2,inactive
4,S=C(NC1CCCCC1)NC1CCCCC1,inactive
5,c1ccc2sc(SSN3CCOCC3)nc2c1,inactive
6,CN(C)CCN(Cc1cccs1)c1ccccn1,inactive
7,OC1CCCCCCCCCCC1,inactive
8,COC(=O)CCC(=O)OC,inactive
9,CCCCC(CC)COCC1CO1 (configuration not stated),inactive
10,Nc1ccccc1N,19.8 µM (active)
11,CCC(C)CO (configuration not stated),inactive
12,Nc1ncnc2nc[nH]c12,inactive
13,c1cc(N(CC2CO2)CC2CO2)ccc1OCC1CO1 (configuration not stated),inactive
14,Nc1ccc(Nc2ccccc2)cc1,inactive
15,O=C(/C=C/C=C/c1ccc2c(c1)OCO2)N1CCCCC1,9.71 µM (active) and 8.63 µM (active)
16,CCCCOCCOCCO,inactive
17,c1ccc2c(c1)Oc1ccccc1S2,inactive
18,c1ccncc1,inactive
19,Nc1ccc(Cl)cc1Cl,inactive

row,SMILES,Potency
1,CCCCCCCCCCCO,inactive
2,CCCCOCCOCCOCCO,inactive
3,CCOC(=O)C(C#N)=C(c1ccccc1)c1ccccc1,inactive
4,CCC(C)(O)CCCC(C)C (configuration not stated),inactive
5,CC(=O)CC/C=C(\C)CCC=C(C)C,inactive
6,CC1=CC2C3CC(C=C3C)C2C1 (configuration not stated),inactive
7,Cn1cnc([N+](=O)[O-])c1Sc1ncnc2nc[nH]c12,inactive
8,C=CC(C)(CCC=C(C)C)OC(C)=O (configuration not stated),inactive
9,CCCCNS(=O)(=O)c1ccccc1,inactive
10,OC(CCl)CCl,inactive
11,COc1ccccc1/C=C/C=O,inactive
12,O=C(OCc1ccccc1)c1ccccc1O,24.2 µM (active) and 24.3 µM (active)
13,c1cc(-c2ccncc2)ccn1,inactive
14,CC(C)OB(OC(C)C)OC(C)C,inactive
15,CC(CCC(=O)O)(c1ccc(O)cc1)c1ccc(O)cc1,inactive
16,CC(C)OC=O,inactive
17,COC(=O)C1=C(C)NC(C)=C(C(=O)OCCN(C)Cc2ccccc2)C1c1cccc([N+](=O)[O-])c1 (configuration not stated),inactive
18,CC(C)=CCCC(C)CCO (configuration not stated),inactive
19,O=C(c1ccccc1)c1ccc(O)cc1O,inactive

# System: not listed separately
# Assay: qHTS assay to identify small molecule HDAC inhibitors - cell viability counter screen (AID 1259365); further: nearly all actives have a fitted effect of over 50% in size
# Conditions: HCT-116 viability, CellTiter-Glo ATP luminescence, 2 h; series mostly up to 92.4 µM
# Outline: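 Following a 2hr exposure of overnight-plated wild-type HCT-116 cells to DMSO-delivered compounds, CellTiter-Glo was added and luminescence recorded after 30min at room temperature.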
row,SMILES,outcome
1,O=Cc1ccccc1O,inactive
2,C[C@]12CCC(=O)C=C1CC[C@@H]1[C@@H]2C(=O)C[C@@]2(C)[C@H]1CC[C@]2(O)C(=O)CO,inactive
3,O=[N+]([O-])c1ccc2c(c1)Cc1ccccc1-2,inactive
4,S=C(NC1CCCCC1)NC1CCCCC1,inactive
5,c1ccc2sc(SSN3CCOCC3)nc2c1,inactive
6,CN(C)CCN(Cc1cccs1)c1ccccn1,inactive
7,OC1CCCCCCCCCCC1,inactive
8,COC(=O)CCC(=O)OC,inactive
9,CCCCC(CC)COCC1CO1 (configuration not stated),inactive
10,Nc1ccccc1N,inactive
11,CCC(C)CO (configuration not stated),inactive
12,c1cc(N(CC2CO2)CC2CO2)ccc1OCC1CO1 (configuration not stated),inactive
13,Nc1ccc(Nc2ccccc2)cc1,inactive
14,O=C(/C=C/C=C/c1ccc2c(c1)OCO2)N1CCCCC1,inactive
15,CCCCOCCOCCO,inactive
16,c1ccc2c(c1)Oc1ccccc1S2,inactive
17,c1ccncc1,inactive
18,Nc1ccc(Cl)cc1Cl,inactive
19,CCCCCCCCCCCO,inactive

row,SMILES,outcome
1,CCCCOCCOCCOCCO,inactive
2,CCC(C)OC(=O)c1ccc(O)cc1 (configuration not stated),inactive
3,CCOC(=O)C(C#N)=C(c1ccccc1)c1ccccc1,inactive
4,CCC(C)(O)CCCC(C)C (configuration not stated),inactive
5,CC(=O)CC/C=C(\C)CCC=C(C)C,inactive
6,CC1=CC2C3CC(C=C3C)C2C1 (configuration not stated),inactive
7,Cn1cnc([N+](=O)[O-])c1Sc1ncnc2nc[nH]c12,inactive
8,C=CC(C)(CCC=C(C)C)OC(C)=O (configuration not stated),inactive
9,CCCCNS(=O)(=O)c1ccccc1,inactive
10,OC(CCl)CCl,inactive
11,COc1ccccc1/C=C/C=O,inactive
12,O=C(OCc1ccccc1)c1ccccc1O,inactive
13,c1cc(-c2ccncc2)ccn1,inactive
14,CC(C)OB(OC(C)C)OC(C)C,inactive
15,CC(CCC(=O)O)(c1ccc(O)cc1)c1ccc(O)cc1,inactive
16,CC(C)OC=O,inactive
17,COC(=O)C1=C(C)NC(C)=C(C(=O)OCCN(C)Cc2ccccc2)C1c1cccc([N+](=O)[O-])c1 (configuration not stated),inactive
18,CC(C)=CCCC(C)CCO (configuration not stated),inactive
19,O=C(c1ccccc1)c1ccc(O)cc1O,inactive

# From PubChem BioAssay (Tox21)
